Screens (PubChem BioAssay)
Rows were chosen to be rich in hits. Some 1% of all compounds tested hit in one or more screens of this group.
Mtb hypoxia inh: Mtb hypoxia fluorescent reporter inhibition | hit rate 0.1% among 300,000 | AID 1159583 | M. tuberculosis hypoxia-regulated fluorescent reporter, fluorescence | fluorescence inhibition, % (concentration not given with the values); in the data active means fluorescence inhibition mostly above about 23%, no sharp cut-off; inactive means mostly below about 17%
FadD28 FP inh: blocks FadD28 binding to the bisubstrate probe. fluorescence polarization. hit rate 0.22% among 360,000. AID 588549. inhibition, % at 12.5 µM; in the data active means inhibition above about 8.5%, passing the limit was not always enough
PrP 5UTR inh: inhibition of PrP 5' UTR reporter expression | inhibition, % (no concentration beside the values) | hit rate 0.35% among 340,000 | cell-based PrP 5' UTR mRNA reporter, plate reader; in the data active means inhibition above about 52%; further: 0 = median of the neutral control wells
TcdB GH inh: TcdB glycohydrolase inhibition | P18177 | TcdB glycohydrolase enzymatic assay, plate reader | inhibition, % at 9.99 µM | hit rate 0.24% among 350,000; in the data active means inhibition above about 10%
Target sequence (P18177 whole entry, looked up): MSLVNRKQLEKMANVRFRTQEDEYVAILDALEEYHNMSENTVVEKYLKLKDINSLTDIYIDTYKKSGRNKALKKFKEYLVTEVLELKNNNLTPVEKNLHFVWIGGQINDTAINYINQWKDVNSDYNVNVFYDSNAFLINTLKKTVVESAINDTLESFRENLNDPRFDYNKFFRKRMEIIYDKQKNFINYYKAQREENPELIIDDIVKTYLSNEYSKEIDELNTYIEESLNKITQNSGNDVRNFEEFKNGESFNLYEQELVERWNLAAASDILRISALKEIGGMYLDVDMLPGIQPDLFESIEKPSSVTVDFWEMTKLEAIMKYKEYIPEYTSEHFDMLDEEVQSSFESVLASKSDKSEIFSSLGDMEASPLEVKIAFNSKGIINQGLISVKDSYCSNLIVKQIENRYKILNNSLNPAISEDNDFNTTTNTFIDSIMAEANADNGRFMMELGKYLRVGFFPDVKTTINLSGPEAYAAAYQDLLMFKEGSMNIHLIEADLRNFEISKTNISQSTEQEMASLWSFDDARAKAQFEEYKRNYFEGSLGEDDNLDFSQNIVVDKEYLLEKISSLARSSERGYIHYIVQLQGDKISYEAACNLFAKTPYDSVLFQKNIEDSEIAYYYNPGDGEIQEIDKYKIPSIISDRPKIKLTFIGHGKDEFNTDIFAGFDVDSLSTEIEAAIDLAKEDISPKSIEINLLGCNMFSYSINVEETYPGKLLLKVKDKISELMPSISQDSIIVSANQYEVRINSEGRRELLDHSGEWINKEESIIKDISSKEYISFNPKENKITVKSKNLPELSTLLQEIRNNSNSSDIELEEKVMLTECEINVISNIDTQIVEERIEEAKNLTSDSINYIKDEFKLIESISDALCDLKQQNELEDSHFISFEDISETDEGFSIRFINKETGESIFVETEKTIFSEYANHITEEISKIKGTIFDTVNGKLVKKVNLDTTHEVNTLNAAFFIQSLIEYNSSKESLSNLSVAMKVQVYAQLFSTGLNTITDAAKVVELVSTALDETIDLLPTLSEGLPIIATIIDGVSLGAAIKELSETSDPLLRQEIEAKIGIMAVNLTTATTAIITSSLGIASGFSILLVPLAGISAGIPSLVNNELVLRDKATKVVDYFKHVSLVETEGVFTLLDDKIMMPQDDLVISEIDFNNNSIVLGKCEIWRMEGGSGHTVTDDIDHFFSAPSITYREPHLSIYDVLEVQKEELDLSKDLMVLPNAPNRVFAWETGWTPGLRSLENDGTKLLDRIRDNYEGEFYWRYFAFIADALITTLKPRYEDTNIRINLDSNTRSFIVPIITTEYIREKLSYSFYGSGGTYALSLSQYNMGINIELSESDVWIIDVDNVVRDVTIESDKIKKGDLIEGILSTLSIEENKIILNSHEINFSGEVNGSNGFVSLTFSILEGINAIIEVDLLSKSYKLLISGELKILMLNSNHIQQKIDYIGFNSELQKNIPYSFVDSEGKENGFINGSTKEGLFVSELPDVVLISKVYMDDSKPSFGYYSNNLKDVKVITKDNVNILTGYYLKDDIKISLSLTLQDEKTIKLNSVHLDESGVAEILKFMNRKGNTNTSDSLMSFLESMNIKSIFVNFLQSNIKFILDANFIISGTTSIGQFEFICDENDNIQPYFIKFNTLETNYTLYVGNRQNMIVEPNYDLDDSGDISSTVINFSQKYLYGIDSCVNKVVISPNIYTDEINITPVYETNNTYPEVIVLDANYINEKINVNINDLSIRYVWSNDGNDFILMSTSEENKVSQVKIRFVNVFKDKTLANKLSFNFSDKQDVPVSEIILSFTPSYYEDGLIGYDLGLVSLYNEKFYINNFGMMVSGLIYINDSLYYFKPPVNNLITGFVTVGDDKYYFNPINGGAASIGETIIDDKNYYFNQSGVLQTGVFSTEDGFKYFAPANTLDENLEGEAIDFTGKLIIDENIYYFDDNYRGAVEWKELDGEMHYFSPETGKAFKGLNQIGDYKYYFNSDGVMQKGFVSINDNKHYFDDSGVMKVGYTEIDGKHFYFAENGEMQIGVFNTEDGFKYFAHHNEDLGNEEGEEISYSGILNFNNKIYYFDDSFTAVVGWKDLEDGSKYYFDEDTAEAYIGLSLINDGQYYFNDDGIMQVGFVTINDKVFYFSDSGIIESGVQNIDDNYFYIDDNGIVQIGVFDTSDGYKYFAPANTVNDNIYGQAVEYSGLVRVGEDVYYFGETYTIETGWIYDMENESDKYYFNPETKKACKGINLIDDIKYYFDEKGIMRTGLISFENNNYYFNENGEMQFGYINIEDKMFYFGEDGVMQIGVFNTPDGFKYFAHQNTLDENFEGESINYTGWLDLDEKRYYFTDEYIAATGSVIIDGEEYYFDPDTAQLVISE
SSB-PriA inh: inhibitors of Klebsiella pneumoniae PriA binding to SSB C-terminal tail; AID 1272365; hit rate 0.6% among 430,000; inhibition, % at 33 µM; AlphaScreen SSBct-PriA binding, biotinylated peptide; in the data active means inhibition mostly above about 37%, no sharp cut-off; inactive means mostly below about 20%;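 further: plate controls were negative control peptide for no effect and reference peptide for full effect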
Mtb BioA inh: inhibitors of Mycobacterium tuberculosis BioA enzyme; inhibition, % at 9.99 µM; AID 602481; hit rate 0.096% among 360,000; purified M. tuberculosis BioA enzyme, plate reader; in the data active means inhibition above about 40%
PrP 5UTR single: prion 5' UTR mRNA inhibition, cherry-pick retest. shares compounds with PrP 5UTR inh. cell-based prion protein 5' UTR reporter, plate reader. inhibition, % at 2.5 µM. hit rate 48% among 1,100. AID 504592; in the data active means inhibition above about 54%
Active calls of the source: *; ! = a repeat was not active.

`CN=c1scc(-c2ccco2)n1N=Cc1ccc(O)c(O)c1` gave Mtb hypoxia inh 7.3 and SSB-PriA inh 19.0.
COc1cccc(C(=O)O/N=C(\N)c2ccccn2)c1 was read as Mtb hypoxia inh 6.0, FadD28 FP inh -2.8, PrP 5UTR inh 52.0*, TcdB GH inh 0.6, SSB-PriA inh inactive, Mtb BioA inh -1.4 and PrP 5UTR single 91.4*.
For O=C(COC(=O)c1ccc(F)cc1)NCCc1ccc(F)cc1 the results were Mtb hypoxia inh -3.0, FadD28 FP inh 2.0, PrP 5UTR inh 8.1, TcdB GH inh 0.9 and SSB-PriA inh 2.2.
O=C(NCc1ccco1)c1ccc2c(c1)N(Cc1ccccc1)C(=O)CS2=O (stereo unspecified) was read as FadD28 FP inh -4.2, PrP 5UTR inh 60.8*, TcdB GH inh 0.8, SSB-PriA inh 1.0, Mtb BioA inh 1.1 and PrP 5UTR single 15.4.
`CC(C)NC(=O)Nc1ccc2c(c1)C(=O)N([C@H](C)CO)C[C@H](C)[C@H](CN(C)C(=O)Nc1ccc3c(c1)OCO3)OCCCC[C@@H](C)O2` gave TcdB GH inh 1.2 and Mtb BioA inh 2.1.
`CC(C)(O)C#Cc1ccc([C@H]2[C@H](CO)N3CCCCN(S(C)(=O)=O)C[C@@H]23)cc1` gave TcdB GH inh -2.5 and Mtb BioA inh 9.2.
`Fc1ccc(C2=NNC(=NCc3ccccc3)SC2)cc1F` gave Mtb hypoxia inh -2.8, FadD28 FP inh -3.3, PrP 5UTR inh -28.9, TcdB GH inh 1.9, SSB-PriA inh 20.4 and Mtb BioA inh -0.1.
Screening COC(=O)c1[nH]c2c(c1C)C(=O)CC(c1cccc(OC)c1)C2 (stereo unspecified) returned Mtb hypoxia inh -5.6, FadD28 FP inh -2.9, PrP 5UTR inh 74.4*, TcdB GH inh 0.4, SSB-PriA inh -7.6, Mtb BioA inh 0.7 and PrP 5UTR single 87.9*.
Cc1ccc(N2C(=O)c3cccc4c(N)ccc(c34)C2=O)c2cccnc12 was read as Mtb hypoxia inh -1.3, FadD28 FP inh 0.2, PrP 5UTR inh 73.8*, TcdB GH inh -0.1, SSB-PriA inh -1.6, Mtb BioA inh -2.4 and PrP 5UTR single 85.6*.
CN(C)c1ccc2c(c1)[C@H]1C[C@H](CC(=O)NCc3ccccn3)O[C@H](CO)[C@H]1O2 was read as TcdB GH inh -42.0 and Mtb BioA inh -2.3.
`COc1ccccc1C(=O)N1C[C@@H]2[C@H](c3ccccc31)[C@@H](CO)N2C(=O)C1CCOCC1` gave TcdB GH inh 0.5 and Mtb BioA inh 3.7.
CC(=O)C(=NNc1ccccc1)Sc1cccc2cccnc12 was read as Mtb hypoxia inh 14.0 and SSB-PriA inh 13.7.
For CC1(C)C(=O)Nc2ccccc2N1C(=O)CSc1nnc2c(Cl)cc(Cl)cn12 the results were Mtb hypoxia inh -2.4, FadD28 FP inh -1.9, PrP 5UTR inh -19.9, TcdB GH inh 0.9 and SSB-PriA inh 6.2.
Screening Cc1cc(C(=O)COC(=O)c2ccccc2O)c(C)n1Cc1cccs1 returned Mtb hypoxia inh -4.0, FadD28 FP inh 0.4, PrP 5UTR inh 90.9*, SSB-PriA inh -16.0, Mtb BioA inh -0.8 and PrP 5UTR single 80.0*.
For O=C(Nc1ccc(S(=O)(=O)N2CCOCC2)cc1)c1ccc([N+](=O)[O-])s1 the results were Mtb hypoxia inh 37.8*, FadD28 FP inh -1.4, PrP 5UTR inh -28.9, TcdB GH inh 2.8, SSB-PriA inh -9.0 and Mtb BioA inh 0.0.
Screening O=C1c2ccccc2NC(c2ccco2)N1O (stereo unspecified) returned Mtb hypoxia inh 12.0, FadD28 FP inh -2.0, PrP 5UTR inh -24.9, SSB-PriA inh -2.0 and Mtb BioA inh -1.7.
`COC(=O)c1c(NC(=O)c2ccc([N+](=O)[O-])o2)sc2c1CCN(C(C)C)C2` gave FadD28 FP inh -2.2, PrP 5UTR inh 65.8*, TcdB GH inh 1.4, SSB-PriA inh -6.6, Mtb BioA inh -2.8 and PrP 5UTR single 97.4*.
COc1cc(C)c(S(=O)(=O)Nc2cnc(N3CCCCC3)nc2N(C)C)cc1C was read as SSB-PriA inh -10.0.
`CC(NC(=O)Nc1cccc(Cl)c1)C(c1cccs1)N1CCCC1` (stereo unspecified) gave Mtb hypoxia inh 0.5, FadD28 FP inh -3.3, PrP 5UTR inh -15.1, TcdB GH inh 1.2, SSB-PriA inh -2.9 and Mtb BioA inh -0.2.
`CCC(=O)N1CCc2cc(Br)c(S(=O)(=O)CCC(=O)NCCOC)cc21` gave Mtb hypoxia inh 4.2, FadD28 FP inh -1.4, PrP 5UTR inh -16.1, TcdB GH inh 0.5 and SSB-PriA inh -6.5.
`Cc1cc(C)cc(N(CC(=O)N2CCn3c2nc2ccccc23)S(=O)(=O)c2c(C)noc2C)c1` gave FadD28 FP inh -0.1, PrP 5UTR inh 67.2*, TcdB GH inh -4.6, SSB-PriA inh -16.8, Mtb BioA inh -2.9 and PrP 5UTR single -3.0.
For CCCNC(=O)Cn1nc(C(F)(F)F)cc1C the results were Mtb hypoxia inh -4.9, FadD28 FP inh 0.1, PrP 5UTR inh 58.0*, TcdB GH inh 2.3, SSB-PriA inh -1.2, Mtb BioA inh -1.3 and PrP 5UTR single -11.7.
Screening COc1cccc(C(=O)O/N=C(\N)c2ccccn2)c1OC returned Mtb hypoxia inh 10.4, FadD28 FP inh -3.3, PrP 5UTR inh 52.2*, TcdB GH inh 2.1, SSB-PriA inh inactive, Mtb BioA inh -1.0 and PrP 5UTR single inconclusive.
For CCN(C[C@H]1N[C@@](C)(C(=O)OC)[C@H]2C(=O)N(C)C(=O)[C@@H]12)C(=O)c1ccc(C(C)(C)C)cc1 the results were Mtb hypoxia inh -2.4, FadD28 FP inh -1.5, PrP 5UTR inh 57.7*, TcdB GH inh 2.3, SSB-PriA inh -5.4, Mtb BioA inh 1.0 and PrP 5UTR single -11.5.
COc1cc(-c2noc(C)c2-c2ccc(N(C)C)nc2)cc(OC)c1OC was read as Mtb hypoxia inh 1.7, FadD28 FP inh -2.1, PrP 5UTR inh 66.6*, TcdB GH inh 3.1, SSB-PriA inh 11.6, Mtb BioA inh -0.4 and PrP 5UTR single 89.9*.
Screening CC(C)(C)c1ccc(-c2nn3c(-c4ccccn4)nnc3s2)cc1 returned SSB-PriA inh 9.7.
For Cc1ccc(S(=O)(=O)NNC(=O)COc2ccc(Br)cc2)cc1 the results were SSB-PriA inh -1.0.
For COc1cc(C2c3[nH]c4ccccc4c3CC3COC(=O)N32)cc(OC)c1O (stereo unspecified) the results were FadD28 FP inh -0.2, PrP 5UTR inh 58.6*, TcdB GH inh -18.3, SSB-PriA inh -3.5 and PrP 5UTR single 89.7*.
